Data published in PubChem BioAssay (EPA / NIEHS).
Several values for one entry are separate records, joined by “and”; a condition that tells them apart may be missing. Equal entries are not always repeated. Results filed as inconclusive are left out. The source holds several records for some structures; these can differ, active in one and inactive in another. Activity calls are given as the source filed them. Rule for the calls, unless noted: active = hit-call score of the fitted dose curve at least 0.9, where 1 is the maximum; inconclusive = response in the unintended direction; inactive = score below 0.9.

Key:
[1] = BSK_4H_Eotaxin3: BioMAP Diversity Plus: 4H Assay for Eotaxin 3 Biomarker Activity (AID 2283000; active = hit-call score of the fitted dose curve at least 0.9, where 1 is the maximum; inactive = score below 0.9); settings: primary human endothelial cells (HUVEC); actives raise or lower the signal
Outline: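 Human umbilical vein endothelial cells (BSK_4H system) dosed with test chemical; Eotaxin-3 (CCL26) measured by ELISA 24 h after dosing. Bidirectional curve fitting relative to DMSO negative control as baseline.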

[2] = target: human Peroxisome Proliferator-activated Receptor alpha (PPARa), PPARA (gene 5465) (UniProt Q07869); assay: ATG_PPARa_TRANS: Attagene TRANS-FACTORIAL HepG2 Assay for human Peroxisome Proliferator-activated Receptor alpha (PPARa) (AID 2283001);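 for AC50: potency for gain of reporter signal over DMSO so agonist or activator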
Outline: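 Gain-of-signal endpoint: reporter mRNA induction relative to DMSO, detected by fluorescent RT-PCR and capillary electrophoresis. HepG2 cells transiently carried GAL4-UAS-driven reporter units plus NR-Gal4 fusion; exposure lasted 24 h.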

[3] = target: human Peroxisome Proliferator-activated Receptor delta (PPARd), PPARD (gene 5467) (UniProt Q03181); assay: ATG_PPARd_TRANS: Attagene TRANS-FACTORIAL HepG2 Assay for human Peroxisome Proliferator-activated Receptor delta (PPARd) (AID 2283002)
Outline: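 HepG2 cells transiently transfected with multiplexed GAL4-UAS reporter units and exogenous chimeric NR-Gal4 proteins; 24 h compound exposure. Reporter mRNA measured by RT-PCR, 6-FAM labelling, HpaI digestion and capillary electrophoresis; gain of signal versus DMSO.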

[4] = read-out: Intercellular Adhesion Molecule 1 (ICAM1), ICAM1 (gene 3383); assay: BSK_3C_ICAM1: BioMAP Diversity Plus: 3C Assay for Intercellular Adhesion Molecule 1 (ICAM1) Biomarker Activity (AID 2283003; active = hit-call score of the fitted dose curve at least 0.9, where 1 is the maximum; inactive = score below 0.9); settings: primary human endothelial cells (HUVEC); actives raise or lower the signal
Outline: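 HUVEC primary cells stimulated under 3C conditions; ICAM1 measured by ELISA 24 h after compound dosing. Curves fitted bidirectionally against the DMSO baseline. Overt cytotoxicity checked by SRB staining of parallel cultures.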

[5] = BSK_3C_Proliferation: Cell Proliferation Assessment in the BioMAP Diversity Plus: 3C Assay (AID 2283006; active = hit-call score of the fitted dose curve at least 0.9, where 1 is the maximum; inactive = score below 0.9;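 for AC50: potency may reflect either rise or fall in cell number versus DMSO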); settings: primary human endothelial cells (HUVEC)
Outline: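 Subconfluent HUVEC (3C system) cultured with chemical; relative cell number read at 48 h by sulforhodamine B total-protein staining (0.1% SRB after 10% TCA fixation, 560 nm). Bidirectional fit relative to DMSO.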

[6] = target: Peroxisome proliferator-activated receptor gamma (Homo sapiens) (UniProt P37231); assay: ATG_PPARg_TRANS: Attagene TRANS-FACTORIAL HepG2 Assay for human Peroxisome Proliferator-activated Receptor-gamma (PPARg) (AID 2283007)
Outline: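 Multiplexed reporter transcription units in HepG2, 24 h dosing, reporter transcripts quantified by fluorescent RT-PCR and capillary electrophoresis. Increase over DMSO scored.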

[7] = target: Nuclear receptor subfamily 1 group I member 2 (Homo sapiens) (UniProt O75469); assay: ATG_PXR_TRANS: Attagene TRANS-FACTORIAL HepG2 Assay for human Pregnane X Receptor (PXR) (AID 2283008)
Outline: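 HepG2 cells transiently transfected with multiple reporter units, here a PXR-GAL4 chimera driving a GAL4-UAS reporter; 24 h compound exposure. Reporter mRNA measured by RT-PCR, FAM labelling and capillary electrophoresis; gain of signal fitted against DMSO baseline.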

[8] = target: human RAR-related Orphan Receptor gamma (RORg), RORC (gene 6097) (UniProt P51449); assay: ATG_RORg_TRANS: Attagene TRANS-FACTORIAL HepG2 Assay for human RAR-related Orphan Receptor gamma (RORg) (AID 2283011)
Outline: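 Reporter transcripts from a transfected RORg-GAL4 chimera in HepG2 cells were quantified 24 h after dosing by RT-PCR, 6-FAM labelling, HpaI digestion and capillary electrophoresis; increases over DMSO baseline were fitted.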

[9] = target: human Thyroid Receptor alpha (THRa1), THRA (gene 7067) (UniProt P10827); assay: ATG_THRa1_TRANS: Attagene TRANS-FACTORIAL HepG2 Assay for human Thyroid Receptor alpha (THRa1) (AID 2283014)
Outline: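 Transcripts from GAL4-UAS-driven reporters, measured after 24 h compound exposure by RT-PCR plus capillary electrophoresis of 6-FAM-labeled fragments, were fitted for gain of signal relative to DMSO. Cells: transiently transfected HepG2 expressing NR-Gal4 chimeras.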

[10] = read-out: E-selectin (Homo sapiens) (UniProt P16581); assay: BSK_3C_Eselectin: BioMAP Diversity Plus: 3C Assay for Eselectin Biomarker Activity (AID 2283015; active = hit-call score of the fitted dose curve at least 0.9, where 1 is the maximum; inactive = score below 0.9;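 note: cell surface E-selectin protein quantified by ELISA 24 h after dosing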); settings: primary human endothelial cells (HUVEC); actives raise or lower the signal
Outline: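 E-selectin ELISA readout, fitted bidirectionally relative to DMSO, taken 24 h post-dosing in HUVEC cultures of the 3C system. Overt cytotoxicity tracked with sulforhodamine B staining of parallel wells.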

[11] = read-out: Interleukin-1 alpha (IL1a), IL1A (gene 3552); assay: BSK_BE3C_IL1a: BioMAP Diversity Plus: BE3C Assay for Interleukin-1 alpha (IL1a) Biomarker Activity (AID 2283016; active = hit-call score of the fitted dose curve at least 0.9, where 1 is the maximum; inactive = score below 0.9); settings: primary human bronchial epithelial cells; actives raise or lower the signal
Outline: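 Human primary bronchial epithelial cells, 24 h chemical exposure; IL-1a quantified by ELISA, fitted bidirectionally against DMSO. Cytotoxicity assessed in parallel by SRB total-protein staining at the time of measurement.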

[12] = read-out: Monocyte Chemoattractant Protein-1 (MCP1), CCL2 (gene 6347); assay: BSK_3C_MCP1: BioMAP Diversity Plus: 3C Assay for Monocyte Chemoattractant Protein-1 (MCP1) Biomarker Activity (AID 2283017; active = hit-call score of the fitted dose curve at least 0.9, where 1 is the maximum; inactive = score below 0.9); settings: primary human endothelial cells (HUVEC); actives raise or lower the signal
Outline: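 MCP-1 was measured by ELISA 24 h after dosing in primary HUVEC 3C cultures and fitted in both directions relative to DMSO; cytotoxicity was checked by SRB total-protein staining in parallel wells.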

[13] = read-out: Monocyte Chemoattractant Protein-1 (MCP1), CCL2 (gene 6347); assay: BSK_4H_MCP1: BioMAP Diversity Plus: 4H Assay for Monocyte Chemoattractant Protein-1 (MCP1) Biomarker Activity (AID 2283018; active = hit-call score of the fitted dose curve at least 0.9, where 1 is the maximum; inactive = score below 0.9); settings: primary human endothelial cells (HUVEC); actives raise or lower the signal
Outline: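 Human umbilical vein endothelial cells (4H system) exposed to chemicals for 24 h in 96-well format. MCP-1 measured by ELISA; bidirectional fitting against DMSO, with SRB total-protein staining in parallel cultures for cytotoxicity.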

[14] = read-out: Human Leukocyte Antigen - DR isotype (HLADR), HLA-DRA (gene 3122); assay: BSK_3C_HLADR: BioMAP Diversity Plus: 3C Assay for Human Leukocyte Antigen - DR isotype (HLADR) Biomarker Activity (AID 2283019; active = hit-call score of the fitted dose curve at least 0.9, where 1 is the maximum; inactive = score below 0.9); settings: primary human endothelial cells (HUVEC); actives raise or lower the signal
Outline: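 Bidirectional fitting against DMSO was applied to the HLA-DR ELISA signal from human umbilical vein endothelial cells, 24 h post-dose. Cytotoxicity came from parallel SRB total-protein staining; 3C proliferation was counted by SRB at 48 h.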

[15] = target: human Retinoid X Receptor beta (RXRb), RXRB (gene 6257) (UniProt P28702); assay: ATG_RXRb_TRANS: Attagene TRANS-FACTORIAL HepG2 Assay for human Retinoid X Receptor beta (RXRb) (AID 2283013)
Outline: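 HepG2 cells were transiently transfected with multiplexed GAL4-UAS reporters and a chimeric RXRb-Gal4 construct, then exposed for 24 h. Reporter mRNA was quantified by RT-PCR, FAM labeling, HpaI digestion and capillary electrophoresis; gain of signal was scored against DMSO.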

[16] = target: human Retinoic Acid Receptor gamma (RARg), RARG (gene 5916) (UniProt P13631); assay: ATG_RARg_TRANS: Attagene TRANS-FACTORIAL HepG2 Assay for human Retinoic Acid Receptor gamma (RARg) (AID 2283009)
Outline: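 HepG2 transiently transfected with GAL4-UAS reporter units and chimeric NR-Gal4 constructs; 24 h compound exposure. Reporter mRNA quantified by RT-PCR, FAM labeling, HpaI digestion and capillary electrophoresis; gain-of-signal versus DMSO.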

[17] = target: human RAR-related Orphan Receptor beta (RORb), RORB (gene 6096) (UniProt Q92753); assay: ATG_RORb_TRANS: Attagene TRANS-FACTORIAL HepG2 Assay for human RAR-related Orphan Receptor beta (RORb) (AID 2283010)
Outline: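 HepG2 cells transiently transfected with GAL4-UAS reporter units expressing chimeric NR-Gal4 protein; reporter mRNA measured 24 h after dosing by RT-PCR, 6-FAM labelling and capillary electrophoresis. Gain-of-signal fitted relative to DMSO baseline.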

[18] = target: Retinoic acid receptor RXR-alpha (Homo sapiens) (UniProt P19793); assay: ATG_RXRa_TRANS: Attagene TRANS-FACTORIAL HepG2 Assay for human Retinoid X Receptor alpha (RXRa) (AID 2283012)
Outline: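 HepG2 cells transiently transfected with GAL4-UAS reporter units and chimeric RXRa-Gal4 protein, treated 24 h. Reporter mRNA measured by RT-PCR, fluorescent labelling, HpaI digestion and capillary electrophoresis. Induction fitted against DMSO.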

[19] = target: human Retinoic Acid Receptor beta (RARb), RARB (gene 5915) (UniProt P10826); assay: ATG_RARb_TRANS: Attagene TRANS-FACTORIAL HepG2 Assay for human Retinoic Acid Receptor beta (AID 2283004)
Outline: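 Induction of reporter mRNA from a chimeric RARb-Gal4 construct was measured by RT-PCR, FAM labelling, HpaI digestion and capillary electrophoresis. Measurements followed 24 h compound treatment of transiently transfected human HepG2 liver cells, with DMSO as baseline.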

[20] = target: Retinoic acid receptor alpha (Homo sapiens) (UniProt P10276); assay: ATG_RARa_TRANS: Attagene TRANS-FACTORIAL HepG2 Assay for human Retinoic Acid Receptor alpha (RARa) (AID 2283005)
Outline: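 HepG2 cells transiently transfected with multiple reporter units expressing chimeric RARα-GAL4 fusion, with GAL4-UAS-driven reporters. After 24 h compound exposure, reporter mRNA induction quantified by RT-PCR and capillary electrophoresis with fluorescent labeling; gain-of-signal fitted relative to DMSO control.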

Measured: AC50

Chain of human Retinoid X Receptor beta (RXRb), RXRB (gene 6257) (P28702 whole entry, looked up, the tested form may be a part): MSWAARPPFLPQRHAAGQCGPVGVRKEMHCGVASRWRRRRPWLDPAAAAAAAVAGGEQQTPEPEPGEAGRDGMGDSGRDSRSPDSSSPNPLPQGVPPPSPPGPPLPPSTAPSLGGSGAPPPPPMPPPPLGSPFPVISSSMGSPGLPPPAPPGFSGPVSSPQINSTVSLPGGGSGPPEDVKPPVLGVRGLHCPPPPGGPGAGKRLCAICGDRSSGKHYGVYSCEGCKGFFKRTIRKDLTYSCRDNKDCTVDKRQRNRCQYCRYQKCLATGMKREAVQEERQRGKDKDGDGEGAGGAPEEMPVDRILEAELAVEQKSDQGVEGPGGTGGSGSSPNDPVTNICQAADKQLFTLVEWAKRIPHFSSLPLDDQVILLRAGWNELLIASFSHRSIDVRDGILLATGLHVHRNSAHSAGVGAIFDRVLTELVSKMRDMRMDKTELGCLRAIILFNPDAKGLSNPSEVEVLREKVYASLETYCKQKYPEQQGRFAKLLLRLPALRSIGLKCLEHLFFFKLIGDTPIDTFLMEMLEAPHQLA
Chain of Nuclear receptor subfamily 1 group I member 2 (Homo sapiens) (O75469 whole entry, looked up, the tested form may be a part): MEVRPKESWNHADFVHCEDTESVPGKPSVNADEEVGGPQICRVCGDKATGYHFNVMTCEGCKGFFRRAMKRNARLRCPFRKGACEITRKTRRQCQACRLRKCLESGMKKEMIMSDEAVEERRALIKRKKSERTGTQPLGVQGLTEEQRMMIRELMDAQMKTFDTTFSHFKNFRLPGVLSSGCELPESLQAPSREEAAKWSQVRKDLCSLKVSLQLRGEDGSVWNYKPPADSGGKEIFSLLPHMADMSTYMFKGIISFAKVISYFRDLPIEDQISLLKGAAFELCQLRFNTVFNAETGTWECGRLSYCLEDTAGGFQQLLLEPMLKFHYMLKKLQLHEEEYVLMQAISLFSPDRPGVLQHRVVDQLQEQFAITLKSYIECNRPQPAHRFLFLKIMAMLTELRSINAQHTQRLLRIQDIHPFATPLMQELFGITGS
Chain of human RAR-related Orphan Receptor beta (RORb), RORB (gene 6096) (Q92753 whole entry, looked up, the tested form may be a part): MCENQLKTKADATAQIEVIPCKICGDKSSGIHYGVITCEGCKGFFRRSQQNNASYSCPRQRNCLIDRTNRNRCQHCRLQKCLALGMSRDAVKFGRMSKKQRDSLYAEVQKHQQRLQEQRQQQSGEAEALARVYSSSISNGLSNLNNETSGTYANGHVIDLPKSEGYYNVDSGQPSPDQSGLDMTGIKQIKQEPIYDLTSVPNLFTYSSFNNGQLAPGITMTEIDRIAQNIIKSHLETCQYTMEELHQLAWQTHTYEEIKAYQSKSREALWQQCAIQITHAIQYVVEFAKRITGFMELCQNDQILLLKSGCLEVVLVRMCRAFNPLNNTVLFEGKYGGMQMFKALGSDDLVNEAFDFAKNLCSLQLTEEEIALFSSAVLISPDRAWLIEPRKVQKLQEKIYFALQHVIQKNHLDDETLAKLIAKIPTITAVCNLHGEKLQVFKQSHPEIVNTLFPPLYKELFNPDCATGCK
Chain of human RAR-related Orphan Receptor gamma (RORg), RORC (gene 6097) (P51449 whole entry, looked up, the tested form may be a part): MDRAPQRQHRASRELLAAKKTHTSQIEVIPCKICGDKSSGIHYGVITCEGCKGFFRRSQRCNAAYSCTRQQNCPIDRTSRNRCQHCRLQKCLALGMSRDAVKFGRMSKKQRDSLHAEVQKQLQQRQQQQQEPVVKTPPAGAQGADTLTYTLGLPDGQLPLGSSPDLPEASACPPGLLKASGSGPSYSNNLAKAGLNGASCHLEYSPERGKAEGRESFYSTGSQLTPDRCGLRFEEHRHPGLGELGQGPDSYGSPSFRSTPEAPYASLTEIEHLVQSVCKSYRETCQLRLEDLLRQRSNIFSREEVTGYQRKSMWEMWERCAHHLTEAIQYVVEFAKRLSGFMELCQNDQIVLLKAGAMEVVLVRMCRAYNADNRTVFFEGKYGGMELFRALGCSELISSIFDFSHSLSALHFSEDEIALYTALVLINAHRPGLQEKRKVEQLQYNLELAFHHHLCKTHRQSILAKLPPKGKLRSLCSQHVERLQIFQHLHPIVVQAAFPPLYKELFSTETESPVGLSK
Chain of human Retinoic Acid Receptor beta (RARb), RARB (gene 5915) (P10826 whole entry, looked up, the tested form may be a part): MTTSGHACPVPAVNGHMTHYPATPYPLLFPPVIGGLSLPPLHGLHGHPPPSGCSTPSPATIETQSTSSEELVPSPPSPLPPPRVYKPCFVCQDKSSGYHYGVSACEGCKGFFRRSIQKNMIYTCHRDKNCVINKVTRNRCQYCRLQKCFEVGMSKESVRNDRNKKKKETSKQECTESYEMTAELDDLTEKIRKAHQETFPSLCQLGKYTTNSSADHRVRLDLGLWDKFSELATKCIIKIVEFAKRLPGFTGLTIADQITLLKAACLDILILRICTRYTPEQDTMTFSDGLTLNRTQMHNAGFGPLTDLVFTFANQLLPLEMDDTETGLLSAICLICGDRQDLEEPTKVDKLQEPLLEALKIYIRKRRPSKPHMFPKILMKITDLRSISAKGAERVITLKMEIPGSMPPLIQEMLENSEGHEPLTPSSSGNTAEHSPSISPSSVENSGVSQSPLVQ
Chain of human Retinoic Acid Receptor gamma (RARg), RARG (gene 5916) (P13631 whole entry, looked up, the tested form may be a part): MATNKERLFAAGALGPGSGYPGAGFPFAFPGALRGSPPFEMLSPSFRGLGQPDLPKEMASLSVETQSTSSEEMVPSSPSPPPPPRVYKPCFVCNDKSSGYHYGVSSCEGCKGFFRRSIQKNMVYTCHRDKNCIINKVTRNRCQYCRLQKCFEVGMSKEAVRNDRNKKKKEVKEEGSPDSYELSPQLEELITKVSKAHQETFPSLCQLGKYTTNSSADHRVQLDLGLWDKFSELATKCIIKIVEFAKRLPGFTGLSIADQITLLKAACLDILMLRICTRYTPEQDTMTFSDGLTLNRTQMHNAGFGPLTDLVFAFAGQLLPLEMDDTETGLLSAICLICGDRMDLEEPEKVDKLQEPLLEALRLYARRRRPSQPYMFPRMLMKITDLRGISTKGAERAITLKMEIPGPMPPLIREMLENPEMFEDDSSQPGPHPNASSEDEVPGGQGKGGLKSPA
Chain of Peroxisome proliferator-activated receptor gamma (Homo sapiens) (P37231 whole entry, looked up): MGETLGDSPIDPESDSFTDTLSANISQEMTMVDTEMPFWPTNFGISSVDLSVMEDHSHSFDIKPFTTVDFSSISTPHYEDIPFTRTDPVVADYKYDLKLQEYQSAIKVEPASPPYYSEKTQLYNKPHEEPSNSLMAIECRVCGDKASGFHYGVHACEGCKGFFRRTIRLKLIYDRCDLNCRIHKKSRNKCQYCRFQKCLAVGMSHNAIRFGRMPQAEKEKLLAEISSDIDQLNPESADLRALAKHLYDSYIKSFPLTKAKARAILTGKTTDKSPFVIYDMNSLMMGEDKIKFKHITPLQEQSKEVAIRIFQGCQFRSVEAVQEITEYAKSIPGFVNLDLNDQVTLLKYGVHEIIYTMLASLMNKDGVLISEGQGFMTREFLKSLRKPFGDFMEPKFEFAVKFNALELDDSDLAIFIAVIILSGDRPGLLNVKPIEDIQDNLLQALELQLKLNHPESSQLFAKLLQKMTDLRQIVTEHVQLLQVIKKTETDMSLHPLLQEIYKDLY
Chain of human Thyroid Receptor alpha (THRa1), THRA (gene 7067) (P10827 whole entry, looked up, the tested form may be a part): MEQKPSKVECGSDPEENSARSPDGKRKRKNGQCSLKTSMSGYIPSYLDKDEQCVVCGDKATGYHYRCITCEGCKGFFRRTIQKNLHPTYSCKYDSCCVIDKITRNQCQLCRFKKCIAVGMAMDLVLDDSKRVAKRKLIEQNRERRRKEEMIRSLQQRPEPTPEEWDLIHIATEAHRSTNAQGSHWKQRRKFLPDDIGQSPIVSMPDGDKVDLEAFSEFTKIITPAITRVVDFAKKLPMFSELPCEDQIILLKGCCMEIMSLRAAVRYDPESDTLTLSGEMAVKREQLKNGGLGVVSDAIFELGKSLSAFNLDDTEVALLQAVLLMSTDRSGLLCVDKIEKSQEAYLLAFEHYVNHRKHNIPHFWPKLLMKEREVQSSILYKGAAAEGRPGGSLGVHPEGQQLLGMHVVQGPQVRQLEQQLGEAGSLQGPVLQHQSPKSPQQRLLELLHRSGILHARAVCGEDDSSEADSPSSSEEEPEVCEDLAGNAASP
Chain of human Peroxisome Proliferator-activated Receptor delta (PPARd), PPARD (gene 5467) (Q03181 whole entry, looked up, the tested form may be a part): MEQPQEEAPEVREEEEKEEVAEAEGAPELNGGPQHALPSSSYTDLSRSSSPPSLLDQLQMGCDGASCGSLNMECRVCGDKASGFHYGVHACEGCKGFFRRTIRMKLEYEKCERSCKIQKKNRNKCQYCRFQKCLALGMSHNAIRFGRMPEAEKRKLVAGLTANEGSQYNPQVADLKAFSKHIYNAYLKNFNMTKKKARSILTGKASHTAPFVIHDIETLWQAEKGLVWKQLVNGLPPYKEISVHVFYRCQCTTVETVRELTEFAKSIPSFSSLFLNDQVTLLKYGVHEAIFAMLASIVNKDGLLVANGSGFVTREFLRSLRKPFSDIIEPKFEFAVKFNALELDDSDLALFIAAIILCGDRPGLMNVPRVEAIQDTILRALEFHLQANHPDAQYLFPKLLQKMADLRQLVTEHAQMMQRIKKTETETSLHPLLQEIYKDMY
Chain of human Peroxisome Proliferator-activated Receptor alpha (PPARa), PPARA (gene 5465) (Q07869 whole entry, looked up, the tested form may be a part): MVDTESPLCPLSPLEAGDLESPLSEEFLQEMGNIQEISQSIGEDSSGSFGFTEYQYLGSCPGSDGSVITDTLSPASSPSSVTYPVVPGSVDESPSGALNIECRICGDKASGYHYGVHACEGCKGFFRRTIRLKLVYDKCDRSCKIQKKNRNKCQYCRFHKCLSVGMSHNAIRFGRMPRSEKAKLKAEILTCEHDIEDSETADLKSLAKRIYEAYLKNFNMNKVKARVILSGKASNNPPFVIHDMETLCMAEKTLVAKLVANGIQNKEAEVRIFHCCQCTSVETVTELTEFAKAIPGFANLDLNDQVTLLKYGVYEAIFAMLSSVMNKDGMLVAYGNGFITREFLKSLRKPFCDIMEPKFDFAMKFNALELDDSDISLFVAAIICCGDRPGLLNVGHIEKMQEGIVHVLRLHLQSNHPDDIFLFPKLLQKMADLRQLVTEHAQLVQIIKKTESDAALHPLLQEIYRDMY

NC(=O)c1c(Cl)cccc1Cl
active: [7] 0.36 µM
not listed: [15] | [16] | [17] | [18] | [19] | [20]
inactive: all other assays above

CC1(C)[C@H](C=C(Cl)Cl)[C@H]1C(=O)OCc1cccc(Oc2ccccc2)c1
active: [7] 1.99 µM
inactive: [1] | [3] | [4] | [5] | [15] | [9] | [11] | [12] | [13] | [14]

CC(C)Cc1ccc(C(C)C(=O)O)cc1 (stereo not given)
active: [2] 31 µM | [3] 142 µM
inactive: [1] | [4] | [5] | [7] | [16] | [15] | [11] | [12] | [13] | [14]

c1ccc2c(c1)-c1ccc3ccc4cccc5cc-2c1c3c45
active: [1] 0.981 µM | [14] 0.621 µM
not listed: [10] | [16] | [18] | [19] | [20]
inactive: all other assays above

c1ccc(OCCOc2ccccc2)cc1
inactive: [1] | [3] | [4] | [5] | [7] | [17] | [18] | [11] | [12] | [13] | [14]

CCCCCCCCCC(=O)OCC
inactive: [3] | [7] | [16] | [8] | [18]
active: [1] 34.3 µM | [2] 64.9 µM | [4] 35.1 µM | [5] 20 µM | [11] 20 µM | [12] 32 µM | [13] 29.7 µM | [14] 14.4 µM

CCCCCCCC1CCCC1=O (stereo not given)
inactive: [2] | [16] | [17] | [18] | [15] | [13]
active: [1] 31.9 µM | [4] 31.3 µM | [5] 36.8 µM | [7] 34.2 µM | [11] 34.1 µM | [12] 31.1 µM | [14] 31.6 µM

Nc1ccc(N)c([N+](=O)[O-])c1
not listed: [9] | [10] | [17] | [20]
inactive: all other assays above

CC(=O)OCC=C(C)CCC=C(C)CCC=C(C)C
inactive: [1] | [2] | [4] | [5] | [18] | [9] | [11] | [12] | [14]
active: [6] 18.9 µM | [7] 15.7 µM | [15] 9.14 µM | [13] 3.97 µM

CC(=O)CCC=C(C)CCC=C(C)C
active: [1] 31.5 µM | [7] 4.33 µM
not listed: [3] | [6] | [10] | [16] | [17] | [19] | [20]
inactive: all other assays above

CCCCCCCCCCCCS
active: [1] 28 µM | [4] 29.8 µM | [5] 14.4 µM | [12] 29.5 µM | [13] 23.8 µM | [14] 20 µM
inactive: [2] | [6] | [7] | [8] | [18] | [15] | [11]

OCCN1CCOCC1
not listed: [6] | [10] | [17] | [18] | [20]
inactive: all other assays above

CC1=CC(C)C(C=O)C(C)C1 (stereo not given) (tested in a mixture with another compound)
not listed: [3] | [8] | [10] | [15] | [16] | [18] | [19] | [20]
inactive: all other assays above

CCn1cc(C(=O)O)c(=O)c2ccc(C)nc21
not listed: [2] | [3] | [8] | [9] | [10] | [15] | [16] | [20]
inactive: all other assays above
